This is a sample that favours compounds with a hit; in the whole collection about 19% have one here.
ELG1 repair inh: qHTS screen for small molecules that inhibit ELG1-dependent DNA repair in human embryonic kidney (HEK293T) cells expressing luciferase-tagged ELG1. HEK293T ELG1-luciferase reporter, luminescence, 16 h; DNA damage induced by 5-fluorouridine. Potency, µM (doses to about 46.1 µM), without a hit: at the top dose activity change, negative = inhibition, hits mostly inhibitors. actives 2.3% (n = 330,000); also: potency is read from the fitted curve at half-maximal effect; nearly all actives have a fitted effect of over 55% in size
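5-Fluorouridine DNA damage + compound/DMSO, 2,000 cells/well, 16 h, 37 °C/5% CO2. ONE-Glo, 30 min RT, luminescence. Readout = decrease in reporter signal.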
Giardia killer: Small Molecules that selectively kill Giardia lamblia: qHTS; Giardia lamblia trophozoite viability; activity change, % at 7.66 µM, hits read low; actives 0.15% (n = 340,000); in the data active = activity change below about -80%; inconclusive = between about -30% and that limit;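 also: parasites exposed to compound for two days anaerobically before the ATP read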
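Media and compound were dispensed first, then trophozoites at 100 cells/well; plates sat 48 hrs at 37 deg C without oxygen before ATP luminescence reagent was added and read after 15-30 min at room temperature.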
TDP1 block: qHTS Assay for Inhibitors of Tyrosyl-DNA Phosphodiesterase (TDP1); recombinant TDP1, AlphaScreen DNA substrate cleavage; actives 0.28% (n = 350,000); Potency, µM (top dose mostly 130 µM), for inactives: at the top dose activity change, negative = inhibition, usual class: inhibitors; also: potency is read from the fitted curve at half-maximal effect; nearly all actives have a fitted effect of over 40% in size
Target sequence (Q9NUW8 whole entry, looked up): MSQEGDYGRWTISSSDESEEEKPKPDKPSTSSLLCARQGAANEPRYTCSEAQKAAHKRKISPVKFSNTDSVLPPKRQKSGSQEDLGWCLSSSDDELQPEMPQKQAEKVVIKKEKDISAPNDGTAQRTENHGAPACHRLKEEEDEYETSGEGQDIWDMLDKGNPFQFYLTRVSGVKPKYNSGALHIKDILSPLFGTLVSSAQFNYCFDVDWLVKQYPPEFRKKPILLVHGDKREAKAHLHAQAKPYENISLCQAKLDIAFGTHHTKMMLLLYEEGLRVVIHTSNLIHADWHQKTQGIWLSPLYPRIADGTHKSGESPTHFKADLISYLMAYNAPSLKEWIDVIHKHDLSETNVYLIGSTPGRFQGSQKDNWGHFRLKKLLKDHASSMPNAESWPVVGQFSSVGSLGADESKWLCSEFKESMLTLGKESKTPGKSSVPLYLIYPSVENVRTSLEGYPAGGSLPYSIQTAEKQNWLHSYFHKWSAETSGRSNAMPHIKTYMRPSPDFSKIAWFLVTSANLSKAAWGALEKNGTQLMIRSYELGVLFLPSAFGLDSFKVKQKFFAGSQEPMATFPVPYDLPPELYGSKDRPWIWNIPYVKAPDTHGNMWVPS
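Compounds were preincubated with Tdp1 (1 nM final) for 15 min at room temperature before substrate (15 nM final) started a 5 min reaction; beads (10 ug/ml final) were then added for 10 min before AlphaScreen detection.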
IL1B secr inh: qHTS for Inhibitors of Inflammasome Signaling: IL-1-beta AlphaLISA Primary Screen. THP-1 LPS/ATP IL-1B secretion, AlphaLISA, 16 h; active compounds read low. activity change, % at 57.5 µM. actives 4.7% (n = 360,000). AID 743279, 2014; in the data active = activity change below about -50%; inconclusive = mostly about -30% to -49%
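THP-1 cells pretreated 1 hr with compounds (up to 57.5 uM final), then stimulated with LPS (250 ng/mL final) plus ATP (1.25 mM final); secreted IL-1B measured by AlphaLISA after 16 hr, decreased signal indicating inhibition.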
TDP1 cell noCPT: qHTS for Inhibitors of human tyrosyl-DNA phosphodiesterase 1 (TDP1): qHTS in cells in absence of CPT | DT40 Tdp1-/- hTDP1 cells, no CPT, ATP luminescence, 48 h | Potency, µM (top dose mostly 46.2 µM), without a hit: at the top dose activity change, negative = growth inhibition, most hits filed as inhibitors | actives 15% (n = 420,000) | AID 686978, 2013; also: potency is read from the fitted curve at half-maximal effect; nearly all actives have a fitted effect of over 55% in size
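Seeded 400 DT40-hTDP1 cells/well (vehicle DMSO, no 20 nM CPT); pinned compounds; ≥48 hr at 37 °C; CellTiter-Glo luminescence as viability measure.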
TDP1 cell CPT: qHTS for Inhibitors of human tyrosyl-DNA phosphodiesterase 1 (TDP1): qHTS in cells in presence of CPT. chicken DT40 Tdp1-/-;hTDP1 cells + 20 nM CPT, ATP luminescence, 48 h. Potency, µM (highest dose often 46.2 µM), inactives show top-dose activity change, negative = growth inhibition, hits mostly inhibitors. actives 12% (n = 420,000); also: potency is read from the fitted curve at half-maximal effect; nearly all actives have a fitted effect of over 55% in size
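Chicken DT40 Tdp1-/- cells stably complemented with human TDP1 were seeded at 400 cells/well in medium containing 20 nM camptothecin, exposed to pin-transferred compounds, and grown at 37 °C for at least 48 hr. Viability was read as ATP luminescence.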
Active calls of the source: *; [ ] = remark or other dose. Unless noted, calls follow the shape of the dose curve; as a rule, active = well fitted curve in the direction sought with a large enough effect; inconclusive = small, poorly fitted or top-dose-only effect, or another doubt; inactive = no such curve, though single readings can be large; an effect the other way counts as inactive or inconclusive. % is scaled to controls: 0 for no effect and ±100 for the full control effect.

`COc1cccc(C(=O)N2CCN(Cc3nc(CC4CC4)no3)CC2)c1` gave ELG1 repair inh -7%, Giardia killer 8, IL1B secr inh 10, TDP1 cell noCPT 4% and TDP1 cell CPT -22%.
Screening COc1ccc(C(=O)N(CN2CCCC2=O)c2ccc(C)cc2)cc1 returned ELG1 repair inh 7%, Giardia killer 1, TDP1 block 4%, IL1B secr inh 22, TDP1 cell noCPT 15µM* and TDP1 cell CPT inconclusive.
Screening COc1ccc(NC(=S)NC(NC(=O)c2ccccc2Cl)C(Cl)(Cl)Cl)c([N+](=O)[O-])c1 (stereo unspecified) returned ELG1 repair inh inconclusive, Giardia killer -3, TDP1 block 10%, IL1B secr inh -87*, TDP1 cell noCPT inconclusive and TDP1 cell CPT inconclusive.
For CCOC(=O)c1cc(-c2ccc(F)cc2)n(CC(=O)NC2CCCCCC2)c1C the results were TDP1 block 2%, TDP1 cell noCPT 15µM* and TDP1 cell CPT 16µM*.
For CCOc1ccccc1CNC(=O)c1ccccc1NC(=O)C1=CSCCO1 the results were ELG1 repair inh inconclusive, Giardia killer -23, TDP1 block 5%, IL1B secr inh -9, TDP1 cell noCPT 26µM* and TDP1 cell CPT inconclusive.
For COc1ccccc1-c1nn2c(-c3cc(-c4ccccc4)n[nH]3)nnc2s1 the results were Giardia killer 20, TDP1 block 1%, TDP1 cell noCPT 4.5µM* and TDP1 cell CPT 6.3µM*.
For C#Cc1ccc(NC(=O)C2(C)CCN2C(=O)C2(c3ccccc3)CCCC2)cc1 (stereo unspecified) the results were IL1B secr inh inconclusive, TDP1 cell noCPT 16µM* and TDP1 cell CPT 23µM*.
Screening COc1ccc(CNc2ncnc3c2c(-c2ccccc2)cn3-c2cccc(C)c2)cc1 returned TDP1 block 5%, TDP1 cell noCPT inconclusive and TDP1 cell CPT inconclusive.
Screening Cc1ccccc1C(=O)N1CCN(c2ncnc3c2cnn3-c2ccccc2)CC1 returned ELG1 repair inh inconclusive, Giardia killer 15, TDP1 block 7%, IL1B secr inh inconclusive, TDP1 cell noCPT 23µM* and TDP1 cell CPT 21µM*.
For O=C(C1CCCN(S(=O)(=O)c2cccs2)C1)N1CCN(c2cccc(Cl)c2)CC1 (stereo unspecified) the results were TDP1 block 2%, TDP1 cell noCPT 15µM* and TDP1 cell CPT 21µM*.
`CN(C)c1nccc(N(Cc2ccccc2)Cc2ccccc2)c1C#N` gave ELG1 repair inh inconclusive, Giardia killer -5, TDP1 block -2%, IL1B secr inh -13, TDP1 cell noCPT 29µM* and TDP1 cell CPT 18µM*.
`COc1ccc2[nH]c(=O)c(CN(Cc3cccs3)Cc3nnnn3Cc3ccccc3)cc2c1` gave ELG1 repair inh inconclusive, Giardia killer 0, TDP1 block 8%, IL1B secr inh -26, TDP1 cell noCPT inconclusive and TDP1 cell CPT inconclusive.
Screening Cc1cc(F)ccc1-n1nnc(C(N)=O)c1C returned TDP1 block 7%, TDP1 cell noCPT 1% and TDP1 cell CPT 5%.
Screening Cc1oc(-c2ccccc2NC(=O)C2CCC2)nc1CNC(=O)c1ccccn1 returned TDP1 cell noCPT -21% and TDP1 cell CPT -29%.
`Cn1c(=O)n(C)c2cc(N3CCOCC3)c(NS(=O)(=O)c3cccc(C#N)c3)cc21` gave TDP1 block 14%, TDP1 cell noCPT inconclusive and TDP1 cell CPT 18µM*.
Screening Cc1c(C(=O)N2CCC(C)CC2)sc2ncnc(N3CCN(c4ccccc4)CC3)c12 returned ELG1 repair inh 19%, Giardia killer -1, TDP1 block 4%, IL1B secr inh -27, TDP1 cell noCPT -29% and TDP1 cell CPT -5%.
For COc1cccc(OC)c1C(=O)OCc1c(-c2ccccc2)ncc2ccccc12 the results were ELG1 repair inh inconclusive, Giardia killer 0, TDP1 block 2%, IL1B secr inh -7, TDP1 cell noCPT 18µM* and TDP1 cell CPT 21µM*.
Screening COc1ccc(CNc2oc(-c3ccc(COc4ccc(OC)cc4)o3)nc2C#N)cc1 returned TDP1 block 7%, TDP1 cell noCPT inconclusive and TDP1 cell CPT inconclusive.
For CCOc1ccc(CNC(=O)c2cccc(NC(=O)C3=C(C)OCCS3)c2)cc1 the results were ELG1 repair inh inconclusive, Giardia killer -14, TDP1 block 10%, IL1B secr inh -5, TDP1 cell noCPT inconclusive and TDP1 cell CPT inconclusive.
For O=C1CN(C(=O)Cc2ccccc2)C(c2ccc(F)cc2)c2cc(Br)ccc2N1 (stereo unspecified) the results were TDP1 block 0%, TDP1 cell noCPT inconclusive and TDP1 cell CPT inconclusive.
CC(=O)C1=C(C)Nc2ncnn2C1c1ccccc1F (stereo unspecified) was read as ELG1 repair inh 6%, Giardia killer 14, IL1B secr inh 2, TDP1 cell noCPT 9% and TDP1 cell CPT 1%.
COc1cc(NC(=O)CSc2nnc3ccccn23)cc(OC)c1OC was read as IL1B secr inh 29, TDP1 cell noCPT -11% and TDP1 cell CPT 8%.
For Clc1cccc(N2CCN(c3nc4ccccc4n4nnnc34)CC2)c1 the results were TDP1 block -3%, TDP1 cell noCPT inconclusive and TDP1 cell CPT inconclusive.
For CCC1(C)N=C(N)Nc2nc3cc(C)c(C)cc3n21 (stereo unspecified) the results were ELG1 repair inh -2%, Giardia killer 3, TDP1 block 4%, IL1B secr inh -5, TDP1 cell noCPT 9.2µM* and TDP1 cell CPT 9.2µM*.
For CCC1(C)CC(CC(=O)O)(c2ccccc2OC)CCO1 (stereo unspecified) the results were ELG1 repair inh -6%, Giardia killer -5, TDP1 block 2%, IL1B secr inh 24, TDP1 cell noCPT 1% and TDP1 cell CPT 11%.

Bioassay records deposited in PubChem BioAssay by National Center for Advancing Translational Sciences (NCATS).
